The assay addresses Sister chromatid cohesion protein 2 (UniProt Q04002). Briefly: cross-link between two proteins; cross-linking mass spectrometry.
Chain of UniProt Q04002 (Q04002 whole entry): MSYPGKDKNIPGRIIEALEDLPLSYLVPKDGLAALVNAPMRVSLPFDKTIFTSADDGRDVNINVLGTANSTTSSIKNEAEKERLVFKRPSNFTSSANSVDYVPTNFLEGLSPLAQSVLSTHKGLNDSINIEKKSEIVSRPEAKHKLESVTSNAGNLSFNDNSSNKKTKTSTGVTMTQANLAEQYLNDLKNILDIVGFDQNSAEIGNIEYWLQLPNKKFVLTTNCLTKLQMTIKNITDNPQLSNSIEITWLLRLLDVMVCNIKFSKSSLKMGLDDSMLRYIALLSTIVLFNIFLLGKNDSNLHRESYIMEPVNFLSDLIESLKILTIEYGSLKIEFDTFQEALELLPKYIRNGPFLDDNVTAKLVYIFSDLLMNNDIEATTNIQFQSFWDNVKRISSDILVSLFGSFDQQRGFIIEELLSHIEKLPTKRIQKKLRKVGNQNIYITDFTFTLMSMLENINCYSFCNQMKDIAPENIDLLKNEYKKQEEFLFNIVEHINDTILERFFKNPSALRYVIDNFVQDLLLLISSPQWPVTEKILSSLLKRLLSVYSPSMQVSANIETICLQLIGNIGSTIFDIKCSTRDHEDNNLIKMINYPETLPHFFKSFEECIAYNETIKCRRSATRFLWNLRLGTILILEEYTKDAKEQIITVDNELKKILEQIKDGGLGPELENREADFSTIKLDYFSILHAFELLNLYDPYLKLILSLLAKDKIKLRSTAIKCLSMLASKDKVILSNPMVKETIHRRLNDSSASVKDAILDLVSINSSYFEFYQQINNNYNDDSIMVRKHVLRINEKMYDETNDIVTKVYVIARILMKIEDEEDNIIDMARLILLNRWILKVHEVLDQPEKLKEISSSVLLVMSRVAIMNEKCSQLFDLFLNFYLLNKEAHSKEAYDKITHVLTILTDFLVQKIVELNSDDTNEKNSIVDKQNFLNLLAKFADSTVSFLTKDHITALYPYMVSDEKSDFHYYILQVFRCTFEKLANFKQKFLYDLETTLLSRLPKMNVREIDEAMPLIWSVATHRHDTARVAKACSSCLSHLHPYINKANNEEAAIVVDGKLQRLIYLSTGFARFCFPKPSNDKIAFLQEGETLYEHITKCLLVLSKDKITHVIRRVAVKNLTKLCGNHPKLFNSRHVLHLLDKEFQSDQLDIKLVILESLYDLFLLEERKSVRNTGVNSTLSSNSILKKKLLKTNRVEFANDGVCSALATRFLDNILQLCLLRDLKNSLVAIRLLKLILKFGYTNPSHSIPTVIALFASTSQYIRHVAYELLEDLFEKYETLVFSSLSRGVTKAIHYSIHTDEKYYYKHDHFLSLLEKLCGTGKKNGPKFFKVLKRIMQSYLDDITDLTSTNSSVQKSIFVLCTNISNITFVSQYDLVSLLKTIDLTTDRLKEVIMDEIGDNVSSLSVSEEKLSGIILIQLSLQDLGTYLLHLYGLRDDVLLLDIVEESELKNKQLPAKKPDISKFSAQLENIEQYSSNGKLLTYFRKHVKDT

As to “MAU2 chromatid cohesion factor homolog, P40090”, the “listed as a hit” value is “yes”.
